Experimental data from the supplement of paper PMC3545927.
The other results are listed elsewhere or left out. How many sequences the whole screen found active is unknown.

Target: furin, P09958
Assay: furin cleavage Z-score vs untreated control; higher = more cleavage, active = 3.5 or more, inactive = 1 or less, 8 variable residues between constant flanks
Summary of the method: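 Abundance of DNA freed from bead-bound 8-mer peptide–cDNA fusions by purified furin was measured as sequencing read counts after PCR adapter tagging. Cutting ran 7.5, 15 or 30 min in 0.01 ml of 50 mM HEPES pH 7.5 with CaCl2 and NaCl at 1:10 enzyme:substrate. The cleavage Z-score expresses these log counts against furin-free reactions after lowess adjustment and median absolute deviation scaling.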

furin, P09958, sequence (P09958 whole entry): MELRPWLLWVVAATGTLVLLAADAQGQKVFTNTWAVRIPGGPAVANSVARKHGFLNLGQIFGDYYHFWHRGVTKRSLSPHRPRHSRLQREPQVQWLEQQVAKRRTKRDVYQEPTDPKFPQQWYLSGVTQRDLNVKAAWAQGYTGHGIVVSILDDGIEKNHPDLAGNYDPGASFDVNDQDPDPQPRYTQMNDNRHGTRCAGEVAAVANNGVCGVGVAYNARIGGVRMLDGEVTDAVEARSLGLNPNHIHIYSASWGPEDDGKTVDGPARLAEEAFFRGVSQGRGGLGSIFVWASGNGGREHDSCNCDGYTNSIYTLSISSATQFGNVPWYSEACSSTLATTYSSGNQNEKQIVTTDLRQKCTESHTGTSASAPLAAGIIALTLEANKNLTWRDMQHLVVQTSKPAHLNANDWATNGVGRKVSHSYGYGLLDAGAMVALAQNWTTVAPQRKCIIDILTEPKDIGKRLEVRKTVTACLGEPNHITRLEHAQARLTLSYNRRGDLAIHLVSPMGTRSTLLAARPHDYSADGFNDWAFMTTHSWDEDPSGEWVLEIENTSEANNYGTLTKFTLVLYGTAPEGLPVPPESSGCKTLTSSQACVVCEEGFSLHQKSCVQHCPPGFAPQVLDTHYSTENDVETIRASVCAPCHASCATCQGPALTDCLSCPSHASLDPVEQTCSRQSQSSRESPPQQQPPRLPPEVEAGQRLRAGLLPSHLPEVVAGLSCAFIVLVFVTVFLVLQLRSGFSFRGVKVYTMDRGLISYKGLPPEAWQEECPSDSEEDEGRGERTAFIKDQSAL

| Sequence | furin cleavage Z-score (7.5 min) | furin cleavage Z-score (15 min) | furin cleavage Z-score (30 min) |
| --- | --- | --- | --- |
| CASTQCSAHLAGNASASA [HC2522] | 1.38 | 0.361 (inactive) | 0.641 (inactive) |
| CASPDAELIEAGNASASA [HC1271] | -0.191 (inactive) | -1.02 (inactive) | -2.02 (inactive) |
| CASTPCSAHDAGNASASA [HC2571] | -1.23 (inactive) | -0.24 (inactive) | -0.964 (inactive) |
| CAFNILGGWVAGNASASA [HC1065] | -0.849 (inactive) | -1.69 (inactive) | 0.522 (inactive) |
| CATQTVDFSLAGNASASA [HC890] | 0.518 (inactive) | 0.088 (inactive) | -1.06 (inactive) |
| CAIVCCSMSYAGNASASA [HC1984] | 0.599 (inactive) | 0.44 (inactive) | 1.09 |
| CAVVCCSMVYAGNASASA [HC2070] | 1.39 | -0.784 (inactive) | -0.578 (inactive) |
| CAVEAQLHVWAGNASASA [HC587] | 0.261 (inactive) | 1.76 | 0.118 (inactive) |
| CAGMIRVRKSAGNASASA [FS-244] | 9.53 (active) | 9.46 (active) | 8.14 (active) |
| CACPGRPWKSAGNASASA [FS-645] | 0.174 (inactive) | 0.632 (inactive) | -1.05 (inactive) |
| CAPAEILRKSAGNASASA [HC1296] | -1.4 (inactive) | -0.0107 (inactive) | -2.04 (inactive) |
| CAQSLRQRKSAGNASASA [FS-915] | 0.195 (inactive) | 0.0646 (inactive) | 0.773 (inactive) |
| CAGPARSHRSAGNASASA [FS-1525] | 2.6 | 5.21 (active) | 5.09 (active) |
| CAGKPRVRKSAGNASASA [FS-160] | 11.6 (active) | 11.6 (active) | 7.27 (active) |
| CAEVPCHRKSAGNASASA [HC2394] | 0.666 (inactive) | 1.67 | 0.974 (inactive) |
| CAMYECSQHLAGNASASA [HC1689] | 1.1 | 2.02 | 0.756 (inactive) |
| CAEVVYSTWVAGNASASA [HC137] | -0.752 (inactive) | 0.088 (inactive) | 1.03 |
| CASTPCSRHLAGNASASA [HC2533] | 1.13 | 0.843 (inactive) | -0.486 (inactive) |
| CATTPMSGSWAGNASASA [HC48] | -1.24 (inactive) | -0.966 (inactive) | -0.511 (inactive) |
| CAAACGDIINAGNASASA [HC656] | -0.691 (inactive) | -0.739 (inactive) | -0.629 (inactive) |
| CAPSNRSARAAGNASASA [FS-1245] | 8.79 (active) | 11.3 (active) | 9 (active) |
| CAPEIRQARAAGNASASA [FS-1043] | 3.65 (active) | 4.35 (active) | 4.12 (active) |
| CAPTLWARMIAGNASASA [HC1579] | 0.463 (inactive) | 2.4 | 0.0409 (inactive) |

| Sequence | furin cleavage Z-score (7.5 min) | furin cleavage Z-score (15 min) | furin cleavage Z-score (30 min) |
| --- | --- | --- | --- |
| CAYGAGVAGAAGNASASA [HC1088] | -0.899 (inactive) | -0.739 (inactive) | -0.913 (inactive) |
| CAREIRQAFKAGNASASA [FS-2912] | 0.791 (inactive) | 0.404 (inactive) | 0.281 (inactive) |
| CAAMFRVRRNAGNASASA [FS-5] | 13 (active) | 11.7 (active) | 9.8 (active) |
| CAIRARVARAAGNASASA [FS-1348] | 9.33 (active) | 9.7 (active) | 7.2 (active) |
| CARLKKSQFLAGNASASA [FS-2988] | -1.1 (inactive) | -0.681 (inactive) | -1.54 (inactive) |
| CAVDGIMHTRAGNASASA [HC1171] | 1.01 | -0.806 (inactive) | 1.2 |
| CARLHRFWEGAGNASASA [FS-1739] | 1.61 | -1.73 (inactive) | 0.551 (inactive) |
| CASTALAELAAGNASASA [HC1331] | -1.46 (inactive) | -0.668 (inactive) | 0.259 (inactive) |
| CASTARLARAAGNASASA [FS-1287] | 5.91 (active) | 8.42 (active) | 8.27 (active) |
| CAALSRVRRAAGNASASA [FS-973] | 8.87 (active) | 9.48 (active) | 6.93 (active) |
| CASTPCSAHAAGNASASA [HC2563] | 1.54 | 0.374 (inactive) | -0.524 (inactive) |
| CAPLGGAARAAGNASASA [HC232] | -0.625 (inactive) | -0.427 (inactive) | -0.526 (inactive) |
| CALTQRTARAAGNASASA [FS-59] | 6.17 (active) | 5.48 (active) | 5.53 (active) |
| CAALSRTARAAGNASASA [FS-1510] | 8.19 (active) | 7.7 (active) | 6.47 (active) |
| CAVPASAYQVAGNASASA [HC254] | 0.602 (inactive) | -1.58 (inactive) | -0.419 (inactive) |
| CAEVLTSTWVAGNASASA [HC2185] | 0.631 (inactive) | -0.524 (inactive) | 0.492 (inactive) |
| CASTARIRRNAGNASASA [FS-198] | 11.3 (active) | 11.2 (active) | 10.4 (active) |
| CASTPCSAHNAGNASASA [HC2581] | -0.0473 (inactive) | 1.28 | -0.895 (inactive) |
| CAHIARALRNAGNASASA [FS-662] | 0.331 (inactive) | 1.47 | 0.623 (inactive) |
| CAALGRKARAAGNASASA [FS-115] | 6.64 (active) | 6.76 (active) | 5.64 (active) |
| CAALGINAVAAGNASASA [HC865] | 0.253 (inactive) | 0.918 (inactive) | -1.14 (inactive) |
| CASHSRVRRAAGNASASA [FS-294] | 11.4 (active) | 9.7 (active) | 7.37 (active) |
